The panel holds about 79,000 compounds, 15% with a hit somewhere; the sample as a whole holds those more often. Active and inactive are the calls of the source. Rule as the data show it: active = growth inhibition above about 70%; inactive = the rest.
assay: NCI Yeast Anticancer Drug Screen. Data for the cln2 rad14 strain (AID 165);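 also: 0% = growth equal to vehicle treated cultures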; conditions: S. cerevisiae cln2 rad14 strain, at 5.0 µM (retest, dose inferred, filed as 0.5), stronger effect = higher value
Method in brief: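 Each compound was tested on cln2 rad14 yeast. Inhibition of growth was calculated against vehicle-exposed controls.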

SMILES | growth inhibition
COc1cc(/C=C/c2cc[n+](C)cc2)ccc1O | -2% (inactive)
COc1cc(C2c3cc4c(cc3C(OC3CCCCO3)C3COC(=O)C23)OCO4)cc(OC)c1OC (configuration not stated) | -3% (inactive)
O=S(=O)(N/N=C/c1ccc(Cl)cc1Cl)c1ccccc1 | -16% (inactive)
Cc1ccc(C(=O)/C(Cl)=N/O)cc1 | 0% (inactive)
Cc1ccnc(NS(=O)(=O)c2ccc(N=Cc3c4ccccc4nc4cc(Cl)ccc34)cc2)n1 | 16% (inactive)
COc1cc(CCN=Cc2cc(Cl)cc(Cl)c2O)c([N+](=O)[O-])cc1OC | 35% (inactive)
COc1ccc(C(C)c2cc3c(cc2OC/C(C)=N/NC(N)=O)OCO3)cc1 (configuration not stated) | 19% (inactive)
C/C(CCC1CCc2ccccc2C1)=N\NC(N)=O (configuration not stated) | -42% (inactive)
Cc1nc(C(N)=S)sc1C(=O)CC(=O)C(=O)Nc1nc2ccccc2[nH]1 | 7% (inactive)
Clc1ccc([O][In]([O]c2ccc(Cl)cn2)[O]c2ccc(Cl)cn2)nc1 | -4% (inactive)
Cc1ccc(S(=O)(=O)C(=S)Sc2ccccc2)cc1 | 6% (inactive)
Fc1ccc2[nH]ccc2c1 | 9% (inactive)
C(=C/c1ccccc1)/C=N/Nc1ccccc1 | -61% (inactive)
O=S1(=O)CC2C1C1(Cl)OC2(Cl)c2ccccc21 (configuration not stated) | -45% (inactive)
CCCNC(=O)C(=O)NNc1ccccc1 | 11% (inactive)
C/C(=N/O)c1cccc(C(F)(F)F)c1 | -63% (inactive)
COC1=CC(=O)c2c(O)c3c(c(O)c2C1=O)OC1(Oc2c(cc4cc(C)oc(=O)c4c2O)CC1O)C3O (configuration not stated) | 98% (active)
